IMPase Li inh – qHTS Assay for Identifying the Cell-Membrane Permeable IMPase Inhibitors: Potentiation with Lithium; Potency, µM (doses to about 59.4 µM), without a hit: at the highest dose activity, negative = IMPase inhibition, actives largely listed as inhibitors; 0.35% of 210,000 active; CHO-M1 cells, IP1 TR-FRET (IP-One), carbachol + lithium;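 also: IP1 builds up when IMPase is blocked and the TR-FRET signal falls; potency is read from the fitted curve at half-maximal effect; plate controls were basal vehicle for no effect and high inhibitor control for full effect; nearly all actives have a fitted effect of over 50% in size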
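CHO-M1, 2000 cells/well, 16–30 h culture; cpd + low Li+, 30 min 37C; lysis with d2-IP1/Eu-anti-IP1 Ab, 10 min RT; TR-FRET 665/620 ratio and 620 channel; AC50 via Hill.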
HPGD inh – qHTS Assay for Inhibitors of HPGD (15-Hydroxyprostaglandin Dehydrogenase); purified HPGD, NADH fluorescence kinetic, PGE2 substrate; 4.3% of 150,000 active; Potency, µM, for inactives: at the top dose activity change, negative = inhibition, most hits filed as inhibitors; 15-hydroxyprostaglandin dehydrogenase [NAD(+)] (Homo sapiens), P15428; active = well fitted inhibition curve with a large enough effect, not every such curve was filed as active; inconclusive = small, poorly fitted or top-dose-only effect, or another doubt; inactive = no such curve, though single readings can be large or run the other way; also: potency is read from the fitted curve at half-maximal effect
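NADH formation kinetics: reaction with 30 uM PGE2 and 1 mM NAD+ (final), 20 nM enzyme, Tris-HCl pH 8 with Tween 20, after 15 min compound preincubation at room temperature. Fluorescence change, last versus first of five reads.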
ALOX12 inhib – qHTS Assay for Inhibitors of 12-hLO (12-human lipoxygenase) | purified 12-hLO, xylenol orange hydroperoxide absorbance | Potency, µM (series often up to 57.1 µM), for the others: top-dose activity change, negative = inhibition, usual class: inhibitors | 0.12% of 150,000 active | AID 1452, 2008; also: potency is read from the fitted curve at half-maximal effect; nearly all actives have a fitted effect of over 55% in size
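Hydroperoxide formation by human 12-lipoxygenase from 40 uM arachidonic acid was followed colorimetrically via ferric-xylenol orange complex, using the 573/405 nm absorbance ratio. Enzyme concentration was 150 nM, with 30 min reaction at room temperature.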
IMPase cell inh – qHTS Assay for Identifying the Cell-Membrane Permeable IMPase Inhibitors | CHO-M1 cells, IP1 accumulation, HTRF TR-FRET ratio | inhibition (IP1 accumulation), % at 46.1 µM | Inositol monophosphatase 1 (Rattus norvegicus), P97697 | 120,000 tested, under 10 active; active = well fitted curve in the direction sought with a large enough effect in the signal ratio, not every such curve was filed as active; inconclusive = small, poorly fitted or top-dose-only effect, or a change in a side signal; inactive = no such curve, though single readings can be large or run the other way; the % refers to the signal ratio;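 also: cells stimulated with carbachol in lithium chloride buffer; plate controls were DMSO basal wells for no effect and reference inhibitor wells for full effect; higher means more IMPase inhibition seen as more IP1 and lower FRET ratio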
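Cellular IMPase inhibition is scored as a rise in cytosolic IP1, detected by competitive TR-FRET between d2-labelled IP1 and a europium anti-IP1 antibody. M1-expressing CHO cells were stimulated with carbachol for 30 min at 37C, with lithium (50 mM LiCl) present in the buffer.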
ALDH1A1 block – qHTS Assay for Inhibitors of Aldehyde Dehydrogenase 1 (ALDH1A1). Aldehyde dehydrogenase 1A1 (Homo sapiens), P00352. Purified ALDH1A1, NADH fluorescence, propionaldehyde substrate. 7.3% of 220,000 active. Potency, µM (titrated, usually from 75.3 µM), without a hit: top-dose activity, negative = inhibition, usual class: inhibitors; active = well fitted inhibition curve with a large enough effect, not every such curve was filed as active; inconclusive = small, poorly fitted or top-dose-only effect, or another doubt; inactive = no such curve, though single readings can be large or run the other way;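 also: potency is read from the fitted curve at half-maximal effect; plate controls were no enzyme wells and a reference inhibitor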
Target sequence (P00352 whole entry, looked up): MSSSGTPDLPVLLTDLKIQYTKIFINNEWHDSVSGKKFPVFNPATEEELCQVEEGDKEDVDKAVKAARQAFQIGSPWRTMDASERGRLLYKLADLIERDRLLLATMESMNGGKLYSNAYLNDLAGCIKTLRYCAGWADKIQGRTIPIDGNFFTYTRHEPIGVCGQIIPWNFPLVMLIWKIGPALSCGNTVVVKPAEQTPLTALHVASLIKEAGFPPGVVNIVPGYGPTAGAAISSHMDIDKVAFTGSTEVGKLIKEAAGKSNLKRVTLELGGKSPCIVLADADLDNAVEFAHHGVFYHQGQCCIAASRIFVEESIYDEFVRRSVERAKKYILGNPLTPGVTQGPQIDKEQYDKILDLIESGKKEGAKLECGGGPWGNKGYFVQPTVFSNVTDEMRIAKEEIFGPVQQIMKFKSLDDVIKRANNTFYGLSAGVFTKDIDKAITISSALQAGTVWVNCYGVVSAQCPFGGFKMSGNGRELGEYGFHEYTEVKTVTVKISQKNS
PNC assembly inh – High Content Assay for Compounds that inhibit the Assembly of the Perinucleolar Compartment; 3.1% of 140,000 active; activity change (PNC), negative = inhibition, % at 10 µM; PC3M PTB-GFP, PNC prevalence imaging, 16 h; stronger effect = lower value; AID 2417, 2010;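 active = readout at or below -70, meaning at least 70% loss of cells showing the perinucleolar compartment, a nuclear body marking cancer cells; inconclusive = readout between -30 and a set limit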;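 also: plate controls were DMSO wells for no effect and camptothecin positive control wells for full effect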
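PC3M cells stably expressing PTB-GFP, 750–1000 cells/well, treated 16 h at 37 °C with compound (23 nl of library stock), in duplicate. After paraformaldehyde fixation and Hoechst stain, imaged at 20x; PNC prevalence scored by image analysis.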
Starred values were filed as active, the others as inactive; u = inconclusive; x = no result shown; [ ] = remark or other dose. A selection: hits, their analogues and other compounds. The true share with any hit is near 11%. Unless noted, calls follow the shape of the dose curve; as a rule, active = well fitted curve in the direction sought with a large enough effect; inconclusive = small, poorly fitted or top-dose-only effect, or another doubt; inactive = no such curve, though single readings can be large; an effect the other way counts as inactive or inconclusive. Unless noted, % is scaled to controls: 0 for no effect and ±100 for the full control effect.

SMILES	IMPase Li inh	HPGD inh	ALOX12 inhib	IMPase cell inh	ALDH1A1 block	PNC assembly inh
COc1ccc(S(=O)(=O)N2CCCC(C(=O)NC3CCCCC3)C2)cc1 (centres undefined)	29%[38.3 µM]	-17%	1%	-11	8%	-102*
O=C(/C=C/c1ccc(Cl)cc1)NC(=S)Nc1ccc(CN2CCOCC2)cc1	-12%	-23%	4%	x	-3%	-25
Cc1ccc(/C=C2/NC(=O)N(Cc3ccccc3F)C2=O)s1	-12%	x	x	x	u	x
O=C(NCCO)c1ccc(-n2c(=O)c(=O)[nH]c3ccccc32)cc1	x	-6%	0%	x	-2%	x
O=c1[nH]c(SCc2nc3c(cnn3-c3ccccc3)c(=O)[nH]2)nc2ccccc12	u	0.79µM*	2%	2	u	-108*
COC(=O)c1cc(C)sc1NC(=O)CCCC(=O)O	18%[38.3 µM]	-13%	0%	3	0%	-119*
COc1ccc(CCNc2oc(-c3ccco3)nc2C#N)cc1	5%	u	-6%	-13	u	-100*
CO[C@@]12C[C@@H](COC(=O)c3cncc(Br)c3)CN(C)[C@H]1Cc1cn(C)c3cccc2c13	26%	0%	-9%	9	-10%	x
O=C(N/N=C1\CCc2ccccc21)c1ccc(O)cc1	-8%	x	x	x	u	x
N#C/C(=C(/O)COc1ccccc1)c1nnc2n1CCCCC2	-4%	x	x	x	7.9µM*	x
COc1ccc(NC(=O)COc2ccc(C(=O)OCC(=O)N(C(C)C)C(C)C)cc2OC)cc1	5%	x	x	x	4%	x
CCCOc1ccccc1C1C(C(=O)Nc2ccccc2)=C(C)Nc2nnnn21 (centres undefined)	x	x	x	3	x	x
CC(C)(C)NC[C@@H](O)COc1nsnc1N1CCOCC1	8%	-12%	-4%	x	7%	x
Cc1ccc(NC(=O)CN2C(=O)/C(=C3\SC(=S)N(C4CCS(=O)(=O)C4)C3=O)c3ccccc32)cc1 (centres undefined)	1%	-7%	-1%	-8	1.4µM*	45
Cc1ccc(-n2[nH]c(C)c(/C=N/c3ccccn3)c2=O)cc1	-2%[38.3 µM]	-14%	5%	3	-8%	-27
CCn1cc(Br)c(C(=O)Nc2ccc(Cl)cc2Cl)n1	38%[38.3 µM]	-6%	-5%	4	2%	-113*
CC(C)(C)c1ccc(-c2cn(-c3ccc(Br)cc3)c3[n+]2CCCS3)cc1	24%	x	x	x	u	x
C1CNCCN1	4%	-2%	-6%	x	0%	x
O=S(=O)(/N=C(/Nc1ccc(F)cc1F)c1ccccc1)c1ccc(Br)cc1	-5%	-8%	8%	-4	17%	-99*
CCN(CC)Cc1c(C(=O)N2CCc3ccccc3C2)nc2ccc(Cl)cn12	12%	x	x	x	13µM*	x
CCCn1c2ccccc2c2nnc(SCC(=O)Nc3nnc(CC(=O)OCC)s3)nc21	u	-8%	-2%	u	-7%	20
CCCOc1ccc(-c2cc(C(F)(F)F)c(C#N)c(SCCC(=O)O)n2)cc1	x	x	x	0	x	x
Cc1nn(-c2ccc(S(=O)(=O)O)cc2)c(O)c1N=Nc1ccc(-c2ccc(N=Nc3ccc4c(S(=O)(=O)O)cc(S(=O)(=O)O)c(N)c4c3O)c(O)c2)cc1O.[Cu].[Cu]	7%	0.79µM*	-21%[11.4 µM]	x	u	x
CC(C)OCCCNc1ncc2c(n1)CC(c1ccc(N(C)C)cc1)CC2=O (centres undefined)	13%[38.3 µM]	-17%	-2%	3	8.9µM*	24

Source: PubChem
